Test results from PubChem BioAssay AID1159580 (chemical genetic matrix, 2015).
Screen size: about 5,500 compounds; about 2,000 (36%) were called active. Another 18% or so got no clear call; they are omitted. No stated cut-off is given here; in the data, active means normalized growth mostly below about 0.91 (no sharp cut-off); inconclusive means no clear call, values can overlap the other calls; inactive means mostly above about 0.92. The list shows a part of the results.

Test: chemical genetic growth profiling, strain panel (AID 1159580);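 further: tested at 20 µM; growth read once vehicle control cultures reached saturation at 30 °C; 1 = growth at the plate median or of vehicle wells; lower values mean less growth of the strain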
Settings: growth OD

Measured: normalized growth

C[C@@H]1CC[C@H]2[C@@H](C)C(O)O[C@@H]3O[C@@]4(C)CC[C@@H]1[C@]32OO4 (some centres not stated)
active: S. cerevisiae deletion strains, locus YJR075W, strain HOC1, active compounds read low 0.166 | S. cerevisiae deletion strains, locus YKL009W, strain mrt4, active compounds read low 0.649 | S. cerevisiae deletion strains, locus YKL068W, active compounds read low 0.775 | S. cerevisiae deletion strains, locus YKL085W, strain MDH1 (second series), active compounds read low 0.363 | S. cerevisiae deletion strains, locus YKL085W, strain MDH1, active compounds read low 0.363 | S. cerevisiae deletion strains, locus YKL160W, strain elf1, active compounds read low 0.336 | S. cerevisiae deletion strains, locus YKL190W, strain CNB1, active compounds read low 0.231 | S. cerevisiae deletion strains, locus YKR001C, strain vps1, active compounds read low 0.587 | S. cerevisiae deletion strains, locus YKR026C, strain gcn3, active compounds read low 0.407 | S. cerevisiae deletion strains, locus YKR091W, strain srl3, active compounds read low 0.329 | S. cerevisiae deletion strains, locus YLL001W, strain dnm1, active compounds read low 0.233 | S. cerevisiae deletion strains, locus YLL026W, active compounds read low 0.243 | S. cerevisiae deletion strains, locus YLL041C, strain sdh2, active compounds read low 0.3 | S. cerevisiae deletion strains, locus YLR027C, strain aat2, active compounds read low 0.261 | S. cerevisiae deletion strains, locus YLR039C, strain RIC1, active compounds read low 0.33 | S. cerevisiae deletion strains, locus YLR058C, strain SHM2, active compounds read low 0.403 | S. cerevisiae deletion strains, locus YLR102C, strain apc9, active compounds read low 0.419 | S. cerevisiae deletion strains, locus YLR113W, strain HOG1, active compounds read low 0.323 | S. cerevisiae deletion strains, locus YLR221C, strain rsa3, active compounds read low 0.204 | S. cerevisiae deletion strains, locus YLR258W, strain gsy2, active compounds read low 0.279 | S. cerevisiae deletion strains, locus YLR262C, strain YPT6 (second series), active compounds read low 0.322 | S. cerevisiae deletion strains, locus YLR262C, strain YPT6, active compounds read low 0.486 | S. cerevisiae deletion strains, locus YLR268W, strain sec22, active compounds read low 0.248 | S. cerevisiae deletion strains, locus YLR320W, strain mms22, active compounds read low 0.236 | S. cerevisiae deletion strains, locus YLR330W, strain CHS5, active compounds read low 0.307 | S. cerevisiae deletion strains, locus YLR342W, strain FKS1 (second series), active compounds read low 0.483 | S. cerevisiae deletion strains, locus YLR342W, strain FKS1, active compounds read low 0.563 | S. cerevisiae deletion strains, locus YLR357W, strain rsc2, active compounds read low 0.358 | S. cerevisiae deletion strains, locus YLR370C, strain arc18, active compounds read low 0.384 | S. cerevisiae deletion strains, locus YLR371W, strain rom2, active compounds read low 0.528 | S. cerevisiae deletion strains, locus YLR384C, strain iki3, active compounds read low 0.771 | S. cerevisiae deletion strains, locus YLR418C, strain cdc73, active compounds read low 0.254 | S. cerevisiae deletion strains, locus YML016C, strain PPZ1, active compounds read low 0.214 | S. cerevisiae deletion strains, locus YML032C, strain rad52, active compounds read low 0.367 | S. cerevisiae deletion strains, locus YML120C, strain ndi1, active compounds read low 0.29 | S. cerevisiae deletion strains, locus YML124C, strain tub3, active compounds read low 0.421 | S. cerevisiae deletion strains, locus YMR058W, strain fet3, active compounds read low 0.361 | S. cerevisiae deletion strains, locus YMR078C, strain ctf18, active compounds read low 0.401 | S. cerevisiae deletion strains, locus YMR125W, strain sto1, active compounds read low 0.462 | S. cerevisiae deletion strains, locus YMR129W, active compounds read low 0.266 | S. cerevisiae deletion strains, locus YMR205C, strain PFK2, active compounds read low 0.366 | S. cerevisiae deletion strains, locus YMR223W, strain ubp8, active compounds read low 0.31 | S. cerevisiae deletion strains, locus YMR231W, strain pep5, active compounds read low 0.84 | S. cerevisiae deletion strains, locus YMR263W, strain SAP30, active compounds read low 0.47 | S. cerevisiae deletion strains, locus YNL067W, strain RPL9B, active compounds read low 0.288 | S. cerevisiae deletion strains, locus YNL071W, strain lat1, active compounds read low 0.167 | S. cerevisiae deletion strains, locus YNL128W, strain TEP1, active compounds read low 0.167 | S. cerevisiae deletion strains, locus YNL153C, strain GIM3, active compounds read low 0.285 | S. cerevisiae deletion strains, locus YNL183C, strain NPR1, active compounds read low 0.266 | S. cerevisiae deletion strains, locus YNL209W, strain ssb2, active compounds read low 0.195 | S. cerevisiae deletion strains, locus YNL233W, strain BNI4, active compounds read low 0.292 | S. cerevisiae deletion strains, locus YNL248C, strain rpa49, active compounds read low 0.384 | S. cerevisiae deletion strains, locus YNL250W, strain rad50, active compounds read low 0.508 | S. cerevisiae deletion strains, locus YNL271C, strain bni1, active compounds read low 0.505 | S. cerevisiae deletion strains, locus YNL298W, strain CLA4, active compounds read low 0.298 | S. cerevisiae deletion strains, locus YNL307C, strain MCK1, active compounds read low 0.125 | S. cerevisiae deletion strains, locus YNL322C, strain KRE1 (second series), active compounds read low 0.493 | S. cerevisiae deletion strains, locus YNL322C, strain KRE1, active compounds read low 0.349 | S. cerevisiae deletion strains, locus YNR049C, strain mso1, active compounds read low 0.412 | S. cerevisiae deletion strains, locus YNR052C, strain pop2, active compounds read low 0.788 | S. cerevisiae deletion strains, locus YOL006C, strain TOP1, active compounds read low 0.16 | S. cerevisiae deletion strains, locus YOL147C, strain pex11, active compounds read low 0.256 | S. cerevisiae deletion strains, locus YOR001W, strain rrp6, active compounds read low 0.287 | S. cerevisiae deletion strains, locus YOR061W, strain CKA2, active compounds read low 0.475 | S. cerevisiae deletion strains, locus YOR069W, strain VPS5, active compounds read low 0.564 | S. cerevisiae deletion strains, locus YOR070C, strain gyp1, active compounds read low 0.277 | S. cerevisiae deletion strains, locus YOR080W, strain dia2, active compounds read low 0.431 | S. cerevisiae deletion strains, locus YOR083W, strain WHI5, active compounds read low 0.3 | S. cerevisiae deletion strains, locus YOR106W, strain vam3, active compounds read low 0.288 | S. cerevisiae deletion strains, locus YOR136W, strain idh2, active compounds read low 0.321 | S. cerevisiae deletion strains, locus YOR144C, strain elg1, active compounds read low 0.449 | S. cerevisiae deletion strains, locus YOR184W, strain ser1, active compounds read low 0.131 | S. cerevisiae deletion strains, locus YOR231W, strain MKK1, active compounds read low 0.37 | S. cerevisiae deletion strains, locus YOR265W, strain rbl2, active compounds read low 0.327 | S. cerevisiae deletion strains, locus YOR270C, strain vph1, active compounds read low 0.187 | S. cerevisiae deletion strains, locus YOR290C, strain snf2, active compounds read low 0.302 | S. cerevisiae deletion strains, locus YOR316C, strain cot1, active compounds read low 0.433 | S. cerevisiae deletion strains, locus YPL051W, strain arl3, active compounds read low 0.374 | S. cerevisiae deletion strains, locus YPL055C, strain LGE1, active compounds read low 0.331 | S. cerevisiae deletion strains, locus YPL078C, strain atp4, active compounds read low 0.248 | S. cerevisiae deletion strains, locus YPL106C, strain sse1, active compounds read low 0.263 | S. cerevisiae deletion strains, locus YPL240C, strain hsp82, active compounds read low 0.313 | S. cerevisiae deletion strains, locus YPL241C, strain CIN2, active compounds read low 0.323 | S. cerevisiae deletion strains, locus YPL256C, strain CLN2, active compounds read low 0.419 | S. cerevisiae deletion strains, locus YPR119W, strain clb2, active compounds read low 0.424 | S. cerevisiae deletion strains, locus YPR141C, strain kar3, active compounds read low 0.494 | S. cerevisiae deletion strains, locus YPR163C, strain tif3, active compounds read low 0.314 | S. cerevisiae deletion strains, locus YPR167C, strain met16, active compounds read low 0.386 | S. cerevisiae deletion strains, strain wtn01, active compounds read low 0.249 | S. cerevisiae strains, strain wild type, active compounds read low 0.27
inactive: S. cerevisiae deletion strains, locus YMR307W, strain GAS1, active compounds read low 0.661 | S. cerevisiae deletion strains, locus YOL012C, strain htz1 0.255
